From PubChem BioAssay (NCI)
About 83,000 compounds went through this panel and 20% of them were active in at least one assay; those are over-represented in the sample as a whole.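 Testing used 96-well plates and a 48-hour single-concentration exposure. Example: -40 means 40% of the starting cells died.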 Values without a mark were called inactive. Active and inactive are the calls of the source. How the source made its calls: active means growth percent below 10; inactive means the rest.

Key:
Experiment in all cases: NCI-60 one-dose screen, 48 h (100 = growth as untreated, 0 = no growth, -100 = all killed)
Conditions in all cases: 10 µM unless noted
[1] = system: NCI-H23 lung
[2] = system: NCI-H226 lung
[3] = system: NCI-H322M lung
[4] = system: HOP-62 NSCLC
[5] = system: NCI-H460 lung
[6] = system: HOP-92 NSCLC
[7] = system: NCI-H522 lung
[8] = system: A549/ATCC NSCLC
[9] = system: 786-0 renal
[10] = system: COLO 205 colon
[11] = system: DU-145 prostate
[12] = system: K-562 leukemia
[13] = system: MALME-3M melanoma
[14] = system: MDA-MB-231 breast
[15] = system: RXF 393 renal
[16] = system: SF-268 CNS
[17] = system: SF-295 CNS
[18] = system: SF-539 CNS
[19] = system: UACC-257 melanoma
[20] = system: M14 melanoma

SMILES	growth [1]	growth [2]	growth [3]	growth [4]	growth [5]	growth [6]	growth [7]	growth [8]	growth [9]	growth [10]	growth [11]	growth [12]	growth [13]	growth [14]	growth [15]	growth [16]	growth [17]	growth [18]	growth [19]	growth [20]
c1ccc2c(-c3c4ccsc4cc4[nH]c5ccccc5c34)c[nH]c2c1	51.6%	67.9%	69.6%	39.7%	11.6%	63.1%	22.7%	39.2%	27.9%	58.4%	66.3%	16%	46.7%	55%	32.2%	40.7%	26.7%	17.9%	66.9%	8.79% (active)
Cc1cc2cc3cc(C)c(N)cc3[n+](C)c2cc1N	0.672% (active)	30.9%	28.4%	19.3%	-14.5% (active)	-11.9% (active)	-4.5% (active)	3.82% (active)	14.7%	-46.5% (active)	19.1%	9.81% (active)	1.11% (active)	20.2%	26.3%	14.2%	-4.54% (active)	17.3%	5.88% (active)	18.7%
[O-][n+]1ccccc1CCN(O)CCc1cccc[n+]1[O-]	97.1%	85.7%	96.5%	94.1%	115%	86.8%	81.5%	101%	101%	104%	111%	106%	99.5%	97.8%	113%	101%	103%	87%	106%	94.5%
Cc1cc(C(=O)Nc2ncnc3nc[nH]c23)no1	101%	92.3%	90.6%	92.6%	106%	102%	94.3%	100%	103%	104%	108%	87%	105%	105%	107%	99.7%	99.3%	96.9%	112%	99%
CC(C)NC(=O)N1C(=O)CCC1NNC(=O)c1ccc([N+](=O)[O-])cc1 (stereo not given)	89.8%	104%	96.3%	106%	121%	109%	93.1%	104%	98.5%	112%	103%	98.6%	101%	108%	123%	100%	105%	97.7%	111%	100%
O=C(CCN1CCCC1)Nc1ccc2c(NCc3ccc(F)cc3)c3ccccc3nc2c1	-39.8% (active)	4% (active)	-4.47% (active)	-1.6% (active)	-63.4% (active)	-8.01% (active)	-50.1% (active)	-37.6% (active)	6.33% (active)	-62.5% (active)	-38.4% (active)	0.876% (active)	-90.4% (active)	-17.1% (active)	-15.8% (active)	-3.64% (active)	22.8%	3.09% (active)	-3.51% (active)	-25% (active)
Cc1[nH]c(C(=O)Nc2ccccc2OCc2cccc(C(=O)NCCN)c2)c(Cl)c1Cl	78%	87.8%	81.9%	69.2%	51.8%	84.6%	80.9%	63.8%	33.9%	68.7%	100%	-47.5% (active)	58.4%	76.8%	65.2%	67.9%	87.8%	84.9%	104%	87.8%
Cc1ccccc1CNc1ccc(N2CCOCC2)cc1	99.1%	107%	98.3%	117%	112%	115%	101%	103%	107%	108%	102%	101%	102%	101%	114%	93.4%	99.2%	111%	103%	100%
O=C(Cc1ccc(/C=C/C(=O)c2ncc[nH]2)cc1)Nc1ccc(C(F)(F)F)cc1	33.4%	78.9%	71.5%	25.8%	27.1%	70%	54.7%	30.8%	-43.1% (active)	36.3%	16.5%	4.21% (active)	86.2%	32.5%	34%	14.4%	22.9%	-10.1% (active)	82.1%	25.1%
N#CC1=C(N)Oc2c(ccc3ccccc23)C1c1ccc([N+](=O)[O-])cc1 (stereo not given)	79.1%	66.7%	95.2%	73.3%	69.8%	93.4%	57.5%	73%	102%	105%	89.6%	21.4%	84.3%	61.4%	101%	79.6%	75.6%	87.8%	94.7%	67.8%
Fc1ccc(-n2cc(COc3ncnc4sc5c(c34)CCCC5)nn2)cc1Cl	96.8%	94.4%	100%	96.3%	102%	109%	84%	98.4%	98.1%	109%	105%	95.5%	92.1%	95.8%	103%	95.8%	105%	98.8%	102%	94.2%
CN1CCN(CC#CCNC(=O)[C@]23CCC(C)(C)C[C@H]2C2=CC[C@@H]4[C@@]5(C)Cc6c([nH]c7ccccc67)C(C)(C)[C@@H]5CC[C@@]4(C)[C@]2(C)CC3)CC1	95.8%	93.9%	88.7%	91.9%	-25.3% (active)	52.7%	67%	52.8%	64.5%	51.2%	61.9%	1.31% (active)	26.6%	74.1%	66.5%	70%	108%	82.6%	82.2%	51.5%
O=S(=O)(NCCCNc1nccc(-c2c(-c3cccc(O)c3)nc3occn23)n1)c1ccc(Br)cc1	101%	103%	113%	124%	97.1%	108%	94.3%	98.2%	106%	31.9%	97%	67.3%	11.5%	64.3%	82.6%	97.1%	111%	110%	18.4%	29%
CC(Oc1ccc(C(=O)NS(=O)(=O)C(C)(C)C)cc1C(F)(F)F)c1ccc(Oc2ccccc2)cn1 (stereo not given)	83.8%	81.5%	88.3%	78.2%	96.9%	73.1%	17.2%	94.5%	77.7%	77.1%	97%	34.7%	59.4%	81%	65.8%	67.8%	55.9%	76%	78.9%	57.3%
CC[C@H](CC[C@@H](C)[C@H]1CC[C@H]2[C@@H]3CC=C4C[C@@H](OCCc5nn[nH]n5)CC[C@]4(C)[C@H]3CC[C@]12C)C(C)C	97.7%	110%	101%	98.4%	109%	147%	82.9%	93.7%	101%	118%	101%	92.4%	108%	117%	129%	100%	98.1%	103%	103%	108%
C(=C\c1n(Cc2ccc3ccccc3c2)c(-c2ccccc2)c(-c2ccccc2)[n+]1Cc1ccc2ccccc2c1)/c1ccccc1	-80.2% (active)	-74.9% (active)	-5.86% (active)	-84.5% (active)	-84.1% (active)	-81.8% (active)	-62.3% (active)	-62.4% (active)	-78.2% (active)	-70.5% (active)	-97% (active)	-22.3% (active)	-86.9% (active)	-95% (active)	-93.5% (active)	-68.5% (active)	-95.9% (active)	-91.9% (active)	-69.2% (active)	-72.2% (active)
CC(=O)N1c2ccccc2NC2=C(C(=O)N(C)C2(C)C)C1C (stereo not given)	50.2%	91.1%	73.4%	61.6%	21.9%	37.5%	18.6%	80.3%	80.1%	14.2%	79%	16.6%	44.3%	63.3%	27.8%	43%	46%	20.1%	36.4%	21.5%
COc1ccc(C(=O)c2cc(C)c(OC)c(C)c2)c(OC)c1O	31.7%	7.47% (active)	45.8%	12.9%	2.04% (active)	-0.0707% (active)	-9.43% (active)	14.5%	15.2%	66.8%	-5.78% (active)	8.52% (active)	54.8%	16.8%	35.4%	31.5%	25.2%	-10.8% (active)	50.6%	-1.65% (active)
C[C@H]1[C@H](C)CC[C@]2(CO)CC[C@]3(C)C(=CC[C@@H]4[C@@]5(C)Cc6c([nH]c7ccccc67)C(C)(C)[C@@H]5CC[C@]43C)[C@H]12	74.6%	76.9%	72.3%	89%	66.8%	101%	-12.7% (active)	81%	76.1%	95.1%	71.1%	52.4%	46.9%	88.8%	84.1%	74.5%	81.2%	96%	108%	92.8%
COc1cc(C2NC(c3cc(OC)c(OC)c(OC)c3)C(C#N)(C#N)C2(C#N)C#N)cc(OC)c1OC (stereo not given)	101%	91.5%	100%	94.8%	104%	96.5%	95.6%	103%	97%	101%	102%	109%	96%	97.3%	114%	105%	99.8%	95.8%	106%	92.9%
COc1ccc(CNCCN2C(=O)c3ccc4c5c(ccc(c35)C2=O)C(=O)N(CCNCc2ccc(OC)cc2)C4=O)cc1	-52.5% (active)	-63.7% (active)	-74.2% (active)	-33.8% (active)	-78.8% (active)	-46.8% (active)	-80.9% (active)	-84.1% (active)	-76.5% (active)	-40.9% (active)	-90.6% (active)	-37.8% (active)	-76.3% (active)	-16.7% (active)	-93% (active)	-71.2% (active)	-62.2% (active)	-77.3% (active)	-91% (active)	-72.8% (active)
O=S(=O)(O)c1cc(O)c2c(N=Nc3ccc(Nc4ccccc4)c4c(S(=O)(=O)O)cccc34)cc(S(=O)(=O)O)cc2c1	100%	101%	120%	100%	105%	101%	93.5%	101%	102%	97.9%	107%	112%	130%	102%	109%	101%	105%	96.2%	95.6%	103%
C=CCn1c(SCC(=O)Nc2ccc(C(=O)/C=C/c3cc(OC)c(OC)c(OC)c3)cc2)nnc1-c1cc(OC)c(OC)c(OC)c1	55.2%	35.9%	85.5%	55%	31.4%	82.2%	47%	47.2%	53.6%	41.2%	24.2%	6.9% (active)	92.4%	49.3%	21.4%	34.9%	60.4%	4.95% (active)	64.1%	18.6%
COc1ccccc1OCC(=O)N1CCCCCC1	92.8%	92.1%	105%	104%	105%	82.8%	96%	92.1%	117%	110%	107%	83.3%	89.2%	113%	97%	108%	106%	104%	93.3%	119%
COc1cc(CCNc2nc3cc(N)cc(N)c3nc2-c2ccccc2)cc(OC)c1	19.3%	90.5%	23.8%	-35.1% (active)	34.1%	-71.2% (active)	-65.1% (active)	78.3%	-60% (active)	-60.8% (active)	85.7%	-71.2% (active)	-66.4% (active)	-22.6% (active)	-64.4% (active)	7.74% (active)	60.8%	-31.7% (active)	88.9%	-32.8% (active)
O=C(OC(OC(=O)c1cc(Cl)cc(Cl)c1)c1cccc2ccccc12)c1ccccc1 (stereo not given)	93.6%	98.7%	101%	99.5%	107%	101%	80.4%	92.6%	101%	112%	103%	92.1%	91%	95.5%	110%	94.8%	107%	103%	96.1%	101%
CC(c1ccccc1)n1ccnc1CO (stereo not given)	96.5%	100%	101%	105%	104%	66.5%	98.8%	109%	105%	106%	113%	105%	85.5%	104%	101%	107%	96.1%	106%	106%	109%
CC1NC(=S)NC(=O)/C1=C/c1cc(=O)oc2c1ccc1ccccc12 (stereo not given)	93.8%	86.1%	101%	82.1%	102%	75.9%	73.8%	81.3%	107%	104%	108%	94.6%	90.9%	95.1%	101%	97%	100%	96.8%	80.5%	94.9%
